About 83,000 compounds went through this panel and 20% of them were active in at least one assay; those are over-represented in the sample as a whole.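 Single-concentration screen, 48 h exposure, 96-well plates. Endpoint: percent growth. Below 10 = active.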 A number with no mark means an inactive call. Calls of active or inactive are those of the source.
How the values were obtained:
Assay in all cases: NCI-60 one-dose screen, 48 h (100 = growth as untreated, 0 = no growth, -100 = all killed)
[1] = test system: RPMI-8226 leukemia; conditions: 10 µM unless noted
[2] = test system: OVCAR-8 ovarian; conditions: 10 µM unless noted
[3] = test system: OVCAR-5 ovarian; conditions: 10 µM unless noted
[4] = test system: OVCAR-4 ovarian; conditions: 10 µM unless noted
[5] = test system: SK-OV-3 ovarian; conditions: 10 µM unless noted
[6] = test system: IGROV1 ovarian; conditions: 10 µM unless noted
[7] = test system: OVCAR-3 ovarian; conditions: 10 µM unless noted
[8] = test system: HS 578T breast; conditions: 10 µM unless noted
[9] = test system: T-47D breast; conditions: 10 µM unless noted
[10] = test system: BT-549 breast; conditions: 10 µM unless noted
[11] = test system: MDA-MB-435 melanoma; conditions: 10 µM unless noted
[12] = test system: SW-620 colon; conditions: 10 µM unless noted
[13] = test system: MCF7 breast; conditions: 10 µM
[14] = test system: HCT-116 colon; conditions: 10 µM unless noted
[15] = test system: HCC-2998 colon; conditions: 10 µM unless noted
[16] = test system: KM12 colon; conditions: 10 µM unless noted
[17] = test system: NCI/ADR-RES ovarian; conditions: 10 µM unless noted

| Compound | growth [1] | growth [2] | growth [3] | growth [4] | growth [5] [%] | growth [6] | growth [7] | growth [8] | growth [9] | growth [10] | growth [11] | growth [12] | growth [13] | growth [14] | growth [15] | growth [16] | growth [17] |
| --- | --- | --- | --- | --- | --- | --- | --- | --- | --- | --- | --- | --- | --- | --- | --- | --- | --- |
| CCC(C)(C)C(=O)O[C@H]1C[C@@H](C)C=C2C=C[C@H](C)[C@H](CC[C@@H]3CC=CC(=O)O3)[C@H]21 | -16.7% (active) | 61.6% | 142% | 106% | 115 | 97.2% | 51.2% | 94.6% | 80.8% | 95.9% | 60.3% | 17.7% | 36.8% | -5.88% (active) | 88.8% | 87.5% |  |
| Cn1cc(-c2ccc3ncc(-c4ccc(CC(=O)Nc5cc(C(C)(C)C)no5)cc4)nc3c2)cn1 | 32.3% | 37% | 74.6% | 31.9% |  | 19.3% | 49.3% | 25.9% | 25.5% | 55.4% | 28.8% | 48.3% | 30.2% | 24.4% | 60.2% |  | 43.7% |
| Cc1ccc(C(=O)c2oc3ccc4c(C)cc(=O)oc4c3c2C)cc1 | 0.992% (active) | 8.23% (active) | 66% | 33.9% | 46.9 |  | 28.7% | 86.5% | 14.8% | 40.8% | 29.7% | 23.2% | 9.99% (active) | 21.7% |  | 17.8% | 29.5% |
| N#C/C(=C\c1c(-c2ccccc2)[nH]c2ccccc12)C(=O)c1ccccc1 | -0.917% (active) | 46.9% | 70.5% | 68.9% | 57.4 |  | -7.05% (active) | 16% | 39% | 61.5% | 10.8% | 19.9% | 19.4% | 30.4% | 60.1% | 28.2% | 6.15% (active) |
| CCCCN1CCN(c2ccc3nc(-c4ccc5nc(-c6ccc(OC)c(OC)c6)[nH]c5c4)[nH]c3c2)CC1 | -19% (active) | 3.24% (active) | 13.7% | -46.1% (active) |  | -13.2% (active) | -46.8% (active) | -18.7% (active) | 17.6% | -59% (active) | -64.5% (active) | -50.8% (active) | -67.2% (active) | -80.2% (active) | -70.2% (active) |  | 91% |
| O=C(CSc1nc2ccccc2c(=O)n1-c1ccccc1)Nc1ccc(C(=O)/C=C/c2ccc(Cl)cc2)cc1 | 91.5% | 103% | 98.4% | 105% |  | 97.3% | 104% | 106% | 107% | 111% | 103% | 99.1% | 85.1% | 102% | 109% |  | 106% |
| N#Cc1c(N)nc2c(c1N)C(c1ccc(F)cc1)c1ccc(N)cc1O2 (stereo unspecified) | 103% | 97.5% | 99.1% | 96.7% | 119 |  | 118% | 95.6% | 92.3% | 93.8% | 107% | 108% | 98.9% | 101% | 112% | 91.2% | 107% |
| NCCNc1nc2ccccc2c2c(=O)c3cc(F)cc(Cl)c3sc12 | -33.1% (active) | -49.2% (active) | -81.6% (active) | -73.4% (active) |  | 71.9% | -88.6% (active) | 59.9% | -45.6% (active) | 84.8% | -95.2% (active) | -78.9% (active) | -91.6% (active) | -89.6% (active) | 16.2% |  | -44.9% (active) |
| Clc1ncccc1Nc1ccc2nnc(-c3ccncc3)n2n1 | 98.9% | 99.3% | 104% | 91.3% | 104 | 82.3% | 102% | 102% | 86.6% | 108% | 102% | 103% | 94.2% | 101% | 95.7% | 101% |  |
| COc1cccc(/C(C#N)=C/c2nc3c(N4CCOCC4)nc(Cl)nc3n2C)c1 | -23.5% (active) | 9.5% (active) | -37.6% (active) | -65.9% (active) |  | -29.8% (active) | -78.7% (active) | -7.18% (active) | -44.5% (active) | -77% (active) | -80.2% (active) | -72% (active) | -44.1% (active) | -72.9% (active) | 20% |  | 25.9% |
| COc1cccc(C(=O)Cn2cc(/C=C(\C#N)S(=O)(=O)c3ccccc3)c3ccccc32)c1 | 72.2% | 89.3% | 47.9% | 95.6% | 85 |  | 103% | 106% | 91.6% | 103% | 113% | 95.5% | 94.5% | 83.9% | 91% | 107% | 90.6% |
| O=S(=O)(Nc1ncccn1)c1ccc(NC2Nc3nc4ccccc4nc3S2)cc1 (stereo unspecified) | 99% | 98.8% | 96.4% | 102% |  | 96.3% | 109% | 95.9% | 101% | 95.9% | 98.3% | 99.3% | 98.8% | 101% | 108% |  | 99.6% |
| COc1ccccc1C(=O)/C=C/c1ccccc1 | -2.98% (active) | 78.1% | 101% | 88.6% | 90.3 | 85.7% |  |  | 81.4% | 77.5% | 78.4% | 67.4% | 28.6% | 37% | 103% | 55.2% | 76.4% |
| O=c1c2cccc(F)c2sc2c(N3CCNCC3)nc3ccccc3c12 | 1.83% (active) | 32.7% | 61.9% | 46.9% |  | 28.3% | 30.9% | 34.8% | 36.3% | 73.7% | 2.82% (active) | -39.8% (active) | -20.6% (active) | 7.91% (active) | -6.49% (active) | 10.4% | 42.6% |
| O=C(NCc1ccco1)C1CN(c2ccc(Cl)cc2)N(c2ccc(Cl)cc2)C1=O (stereo unspecified) | 48% | 66.4% | 82.2% | 57.7% |  | 46.3% | 3.64% (active) | 36.7% | 43.2% | 51.9% | -32.5% (active) | 28.6% | 14.2% | 21.9% | 76.1% | 22.3% | 24.3% |
| COc1cc(/C=C2\CCC/C(=C\c3cc(CN4CCOCC4)c(O)c(OC)c3)C2=O)cc(CN2CCOCC2)c1O | 19.9% | 19% | 34% | 36.1% |  | 50.7% | 19.4% | 55.1% | 63.3% | 52.5% | 27.4% | 31.1% | 21.1% | 23.3% | 62.1% | 9.12% (active) | 23.3% |
| COc1cc(/C=C2\CN(C)C/C(=C\c3cc(CN4CCCC4)c(O)c(OC)c3)C2=O)cc(CN2CCCC2)c1O | 81% | 65.5% | 94.5% | 65.8% |  | 82% | 50% | 87.8% | 79.7% | 94.1% | 67.6% | 54.5% | 26.3% | 40.4% | 96% | 48.3% | 100% |
| COC(=O)/C(CCC=C(C)C)=C1\[C@@H](OC(C)=O)C[C@@]2(C)[C@H]1CC(=O)N[C@H]1[C@@]3(C)CCNC(=O)[C@@H](C)[C@@H]3CC[C@@]12C | 97.8% | 98.3% | 102% | 101% |  | 105% | 107% | 97.1% | 88.9% | 107% | 105% | 103% | 93% | 101% | 103% | 102% | 106% |
| Cc1c(-c2csc(-n3nc(C(F)(F)F)cc3C(F)(F)F)n2)no[n+]1[O-] | 97.2% | 99.2% | 99.2% | 87.4% |  | 102% | 114% | 98.2% | 87.5% | 102% | 99.2% | 104% | 85.1% | 93.1% | 112% | 104% | 105% |

Source: PubChem BioAssay (NCI)
